47 compounds from PubChem BioAssay AID904 (National Center for Advancing Translational Sciences (NCATS), 2007) can be followed below.

Molecules are shown by their SMILES. Screen size: about 55,000 compounds; about 530 (0.96%) were called active. Inconclusive results (about 7%) are left out. The call rests on the fitted dose curve; in most records, active means well fitted cell-killing curve with a large enough effect; inconclusive means small, poorly fitted or top-dose-only effect; inactive means no such curve, though single readings can be large or run the other way. The entries come from a sample that favours actives as a whole.
Potency means the concentration at half of the fitted maximal effect.

The nature of this experiment: qHTS Screen for Compounds that Selectively Target Cancer Cells with p53 Mutations: Cytotoxicity of p53 Null Cells at the Nonpermissive Temperature. Further: nearly all actives have a fitted effect of over 50% in size.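 On activity, negative = cell killing: 0% = DMSO only and -100% = full killing by 100 µM tamoxifen.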 As to conditions: H1299 p53-null (neo) cells, 39C, ATPlite viability, 24 h; series mostly up to 46.1 µM; activity, negative = cell killing: at the top concentration. The text has this:
NIH Chemical Genomics Center [NCGC] NIH Molecular Libraries Screening Centers Network [MLSCN] MLSCN Grant: 1 X01 MH079844-01 Assay Submitter (PI): Dr. SUN, YI, University of Michigan NCGC Assay Overview: Synthetic Lethal Screen for Compounds to Kill Cancer Cells with p53 Mutation. Tumor suppressor gene p53 serves as a major cellular barrier against tumorigenesis. […] The goal of this screening is to identify small molecule probes that selectively kill cancer cells with mutations in p53. This screening was carried out using two lines of H1299 lung cancer cells. The H1299-p53 A138V line express a temperature sensitive p53 mutant (p53ts) in which the mutant p53 protein (A138V) is in the mutant confirmation when grown at 39C (the nonpermissive temperature) and in the wild type conformation when grown at 32C (the permissive temperature). A H1299-neo line (p53 null) grown at both 39C and 32C were used as counter-screens to filter out false positive associated with temperature shifting. The small molecular compounds that selectively target mutant p53-containing cancer cells were selected as candidate probes for further study. A cytotoxicity assay based on the measurement of ATP contents in cells was used in this screen. Concentration-responses of all the compounds in the library collection were determined in qHTS using the cell lines and temperature conditions as above.
NCGC Assay Protocol Summary: Both the H1299-p53A138V and H1299-neo cell lines were provided by Dr.Yi Sun, a PI at the University Michigan. The cells were maintained and cultured at 37C. The resuspended frozen cells were used to plate the cells in the 1536-well assay plates at a density of 600 cells per well in 5 ul medium. The assay plates with the cells were incubated at 37C for 16 to 30 hours before the experiments. The library compounds in DMSO solution were added to the cells in assay plates and incubated 24 hours at 39C (for mutant p53 conformation) or 32C (for normal p53 conformation as control). An ATP_lite assay kit (PerkinElmer) was used to determine the cell viability. Tomaxifen (100uM) was used as the positive control for cell killing. Data were normalized to the controls for basal activity (DMSO only) and 100% killing (100uM tamoxifen). AC50 values were determined from concentration-response data modeled with the standard Hill equation. P53 assay protocol: 1. Reagent; 5 uL H1299-p53A138V or H1299-neo cell cells/well 2. Time; overnight; 37C incubation 3. Compounds; 23 nL; 5.9 nM to 46 uM 4. Controls; 23 nL; Tamoxifen 100 uM 5. Time; 24 hr; 39C incubation 6. Reagent; 3 uL; ATP_Lite reagent 7. Time; 20 min; Room Temperature 8. Detection; Luminescence; Viewlux plate reader Keywords: p53, synthetic lethal, cancer, cell viability, cytotoxicity, H1299 cell line, luminescence, MLSMR, MLSCN, NIH Roadmap, qHTS, NCGC
Background: In qHTS, concentration-response curves come from the screen itself.
For the compound `COc1cc(-c2cc3n(C)c(C)c(CCC(=O)Nc4ccc(F)cc4)c(=O)n3n2)cc(OC)c1OC`, the “activity, negative = cell killing” value was -1.61% (inactive).

With `CC1=C(c2ccc(Cl)cc2)S(=O)(=O)N=C1N1CCN(c2cc(C)ccc2C)CC1`, the “activity, negative = cell killing” value is -12.3% (inactive).

Take `Cc1ccc(CNC(=O)CCc2c(C)nc3c(c(C)nn3-c3ccccc3)c2C)cc1`: the “activity, negative = cell killing” value was -14.7% (inactive).

As for `CCC(C)NC(=O)Cn1c(=O)n(-c2ccc(Cl)cc2)c(=O)c2c3c(sc21)CCCC3` (configuration not stated), the “activity, negative = cell killing” value is 13.8% (inactive).

With `CCc1ccccc1N1CC(c2nc3ccccc3n2CCCCOc2ccccc2)CC1=O` (configuration not stated), the Potency was 20 µM (active).

For `O=C(N/N=C/c1cccc([N+](=O)[O-])c1)C1CC(=O)N(c2ccc(Br)cc2)C1` (configuration not stated), the “activity, negative = cell killing” value is 32.2% (inactive).

As for `Nc1nnc(SCC(=O)Nc2ccc3nc(SCC(=O)Nc4ccccc4)sc3c2)s1`, the “activity, negative = cell killing” value is -13.2% (inactive).

On to `Cc1ccc(NC(=O)C2CCN(S(=O)(=O)c3cc(-c4noc(C)n4)ccc3C)CC2)c(C)c1`, for which the “activity, negative = cell killing” value was 16.7% (inactive).

Consider `COc1ccccc1-c1cc(C(F)(F)F)nc(S(=O)(=O)CCCC(=O)Nc2cc(C)ccc2O)n1`, for which the Potency is 22.4 µM (active).

In the case of `Cc1ccc(Cl)cc1NC(=O)CSc1nccn1C`, the “activity, negative = cell killing” value was 28.3% (inactive).

As for `Cc1cc(C)cc(C(=O)N2CCN=C2SCc2ccc([N+](=O)[O-])cc2)c1`, the “activity, negative = cell killing” value was -7.93% (inactive).

Turning to `CCCC(=O)Nc1cc(C(=O)NCc2ccc(OC)cc2)ccc1S(=O)(=O)c1ccc(Cl)cc1`, the “activity, negative = cell killing” value was 0.688% (inactive).

With `CCCCN(CCCNC(=O)c1cc(Nc2ccccc2OC)nc2ccccc12)c1ccccc1`, the “activity, negative = cell killing” value is -2.39% (inactive).

For the compound `CCOc1ccc(NC(=O)Cn2cc(C(=O)c3ccc(C)cc3)c(=O)c3cc4c(cc32)OCCO4)cc1`, the “activity, negative = cell killing” value was 2.66% (inactive).

For the compound `COc1ccc(-c2nnc(SCc3cccnc3)o2)cc1`, the “activity, negative = cell killing” value is -29.7% (inactive).

As for `COc1cc(OC)c(C(=O)Nc2ccccc2-c2ccccc2)cc1OC`, the activity, negative = cell killing is 18.9% [at 1.84 µM] (inactive).

Regarding `CCOc1ccc(S(=O)(=O)N/N=C(\C)c2ccc(Cl)c(Cl)c2Cl)cc1`, the “activity, negative = cell killing” value is 13.3% (inactive).

Regarding `O=S(=O)(NN=C1CCCCCCC1)c1ccc(Br)cc1`, the “activity, negative = cell killing” value was -8.87% (inactive).

For `Cc1ccc(NC(=O)CN2C(=O)CC(C)Sc3ccccc32)c(C)c1` (configuration not stated), the “activity, negative = cell killing” value was -6.72% (inactive).

Turning to `Cc1ccc(-c2cc(N)on2)cc1`, the activity, negative = cell killing is 9.86% [at 1.84 µM] (inactive).

As to `CCOC(=O)c1ccc(NC(=O)Cn2c(=O)cc(C)c3c(C)nn(-c4cccc(F)c4)c32)cc1`, the “activity, negative = cell killing” value was -0.639% (inactive).

Take `COc1ccc(-c2nn(CC(=O)Nc3ccccc3F)c3c2cnc2ccc(F)cc23)cc1`: the “activity, negative = cell killing” value was -18% (inactive).

`O=C(/C=C/c1cn(CC(O)CN2CCc3ccccc32)c2ccccc12)c1ccc(Br)cc1` (configuration not stated): the “activity, negative = cell killing” value is -12.6% (inactive).

In the case of `CC(C)c1ccc(NC(=O)c2ccc3c(O)c(S(=O)(=O)c4ccccc4)c(=O)[nH]c3c2)cc1`, the Potency is 7.94 µM (active).

For the compound `Cc1ccccc1-n1c(C)cc(/C=C2\NC(=O)NC2=O)c1C`, the Potency is 8.91 µM (active).

Consider `CCc1ccc(CNC(=O)c2cc3cc4ccc(OC)cc4nc3o2)cc1`, for which the “activity, negative = cell killing” value was -17.3% (inactive).

Consider `COc1ccc(OCCn2cc(C(=O)C3CCCCC3)c3ccccc32)cc1`, for which the “activity, negative = cell killing” value is -24.1% (inactive).

Regarding `Cc1ccc(Nc2nnc(-c3ccc(C)c(S(=O)(=O)N4CCCCC4)c3)c3ccccc23)cc1`, the Potency result was “inactive”.

As to `COC(=O)c1ccccc1NC(=O)Cn1c(=O)n(-c2cccc(C(F)(F)F)c2)c(=O)c2c(C)c(C)sc21`, the “activity, negative = cell killing” value is -6.26% (inactive).

As for `Cc1ccc(-c2nnc(Nc3ccc(OCC(N)=O)cc3)c3ccccc23)cc1S(=O)(=O)NCC1CCCO1` (configuration not stated), the Potency was 12.6 µM (active).

Regarding `O=C(Nc1cc(C(F)(F)F)ccc1Cl)C(=O)N1CCCCC1`, the activity, negative = cell killing was -3.07% [at 1.84 µM] (inactive).

On to `O=C(CC(NCc1cccnc1)C(=O)O)Nc1ccc(O)cc1` (configuration not stated), for which the “activity, negative = cell killing” value is 2.24% (inactive).

On to `Cc1ccc2[nH]cc(CCCN3C(=O)c4ccccc4C3=O)c2c1`, for which the activity, negative = cell killing was -0.898% [at 1.84 µM] (inactive).

Regarding `Cc1noc(COc2ccccc2OCc2onc(C)c2Cl)c1Cl`, the “activity, negative = cell killing” value is 4.54% (inactive).

Take `Cc1ccc(-c2nn3c(=O)cc(CN4CCN(S(=O)(=O)c5ccc(Cl)cc5)CC4)nc3s2)cc1`: the “activity, negative = cell killing” value is -26.2% (inactive).

In the case of `CCc1ccccc1NC(=O)Cn1c(=O)n(-c2cccc(C)c2)c(=O)c2c1c1cc(OC)ccc1n2C`, the “activity, negative = cell killing” value is 17.9% (inactive).

For the compound `Fc1ccc(Nc2nc(SCc3ccccc3Cl)nc3ccccc23)cc1`, the “activity, negative = cell killing” value is -16.2% (inactive).

In the case of `CCN(C(=O)Cn1c(=O)nc(-c2ccccc2)c2cc(Cl)ccc21)c1cccc(C)c1`, the Potency was 12.6 µM (active).

As to `Cc1ccccc1NC(=O)c1c(NC(=O)c2ccccc2F)sc2c1CCC(C)C2` (configuration not stated), the “activity, negative = cell killing” value is 3.45% (inactive).

Consider `Cc1nn2c(=O)cc(COC(=O)c3ccccc3NC(=O)COc3ccccc3C)nc2s1`, for which the “activity, negative = cell killing” value was -5.99% (inactive).

Consider `Cc1ccc2nc(CN3CCN(S(=O)(=O)c4ccc(C)c(C)c4)CC3)oc2c1`, for which the “activity, negative = cell killing” value was -11.2% (inactive).

Take `COc1ccccc1OCC(=O)Nc1nnc2n1CCS2`: the “activity, negative = cell killing” value was 17% (inactive).

Take `Cc1cccc2nc(-c3ccc(Cl)s3)c(Nc3ccc4c(c3)OCCO4)n12`: the “activity, negative = cell killing” value was -3.18% (inactive).

Regarding `CCc1nnc(SCc2nc(-c3cccc(C)c3)oc2C)c2cc3sc(C)cc3n12`, the “activity, negative = cell killing” value was -17.9% (inactive).

Turning to `CC(C)(C)NC(=O)CSc1nc(-c2ccc(F)cc2)cc(C(F)(F)F)n1`, the “activity, negative = cell killing” value was 20.5% (inactive).

As to `Cc1ccc(CSc2nc3cccnc3n2Cc2ccc(C(=O)NC3CC3)cc2)cc1`, the Potency was 3.16 µM (active).

For the compound `O=C(COc1nc2ccccc2nc1N1CCOCC1)NCC(F)(F)F`, the “activity, negative = cell killing” value is -2.52% (inactive).
